Screening results from PubChem BioAssay.
This is a sample that favours compounds with a hit; in the whole collection about 3.5% have one here.
MITF inh: blocks human microphthalmia-associated transcription factor; AID 1259374; actives 0.91% (n = 650,000); AlphaScreen MITF homodimerization, bead proximity signal; inhibition, % at 2.6 µM; in the data active = inhibition above about 50%;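 note: 0% = vehicle wells with protein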
FBW7 act: human FBW7 E3 ligase activation, primary screen; Q969H0; AlphaScreen FBW7–phospho-cyclin E peptide binding, activator screen; normalized activity (activation), % at 26.1 µM; actives 0.13% (n = 650,000); AID 1259310; in the data active = normalized activity above about 1.9%;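 note: purified mutant Fbw7 with reduced substrate affinity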
Target sequence (Q969H0 whole entry, looked up): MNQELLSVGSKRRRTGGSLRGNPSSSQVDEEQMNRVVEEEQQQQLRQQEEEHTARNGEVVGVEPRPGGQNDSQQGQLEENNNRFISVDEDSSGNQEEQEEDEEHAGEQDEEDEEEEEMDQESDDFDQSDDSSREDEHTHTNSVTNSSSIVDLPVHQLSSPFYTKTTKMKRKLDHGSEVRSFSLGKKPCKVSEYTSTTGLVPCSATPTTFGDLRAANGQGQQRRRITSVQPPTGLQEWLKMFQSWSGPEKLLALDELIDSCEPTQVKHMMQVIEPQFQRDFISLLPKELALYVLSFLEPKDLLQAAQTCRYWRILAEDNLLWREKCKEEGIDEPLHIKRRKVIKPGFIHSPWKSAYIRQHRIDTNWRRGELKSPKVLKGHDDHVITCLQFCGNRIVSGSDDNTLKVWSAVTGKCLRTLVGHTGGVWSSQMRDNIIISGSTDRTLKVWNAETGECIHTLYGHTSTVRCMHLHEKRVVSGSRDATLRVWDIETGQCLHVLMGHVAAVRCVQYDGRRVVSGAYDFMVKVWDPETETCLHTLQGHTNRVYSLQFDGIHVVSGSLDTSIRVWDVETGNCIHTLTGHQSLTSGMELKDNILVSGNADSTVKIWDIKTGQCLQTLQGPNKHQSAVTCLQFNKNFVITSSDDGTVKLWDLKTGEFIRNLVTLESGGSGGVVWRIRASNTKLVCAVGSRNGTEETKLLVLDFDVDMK
GPR151 ag: activates the human receptor GPR151 | Q8TDV0 | PathHunter beta-arrestin GPR151 cells, luminescence | activation, % at 11.2 µM | actives 1% (n = 650,000); in the data active = activation above about 4.9%;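 note: 0% = median of compound wells and 100% = cells with positive control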
TEAD-YAP inh: TEAD-YAP interaction inhibition. HEK-TIYL cells, TEAD-Gal4/YAP UAS-luciferase luminescence. inhibition, % at 9.12 µM. actives 1.4% (n = 640,000). AID 1259422; in the data active = inhibition above about 32%;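 note: 0% = median of test compound wells and 100% = reference inhibitor wells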
An asterisk follows results filed as active.

SMILES	MITF inh	FBW7 act	GPR151 ag	TEAD-YAP inh
COc1ccc(NC2=C(n3nnc4ccccc43)C(=O)c3ccccc3C2=O)cc1	6.5	-0.2	-0.6	59.1*
CCCCc1ccc(C(=O)Nc2cc3ccccc3oc2=O)cc1	-1.4	0.0	0.9	54.7*
Cc1ccc(OCC(=O)Nc2ccc(Cl)cn2)c(Br)c1	-6.2	0.0	-1.9	40.1*
CCCCNC(=O)C(=O)Nc1ccccc1OCC	2.7	2.3*	-0.1	0.0
COc1cccc(Nc2nnc(SCC(=O)NNC(=O)c3ccccn3)s2)c1	11.0	-0.9	0.1	79.3*
COCCCn1c(=O)[nH]c2ncc(-c3cccc(F)c3)nc21	14.2	-0.1	-0.3	-3.0
c1cc2c(cc1CN1CCCCC1)OCO2	1.4	-0.1	0.9	-0.5
CC(C(=O)N/N=C/c1ccc(N(C)C)cc1)n1cnc2ccccc2c1=O (stereo unspecified)	4.0	-0.1	-0.6	-2.8
Oc1ccc(CCNc2ccnc(Nc3ccc(-n4ccnc4)cc3)n2)cc1	9.4	-0.2	3.4	43.4*
CCc1ccccc1NC(=O)c1ccc(NCc2ccc(OC)cc2)c([N+](=O)[O-])c1	1.5	-0.1	0.4	57.2*
Nc1c(C(F)(F)F)cc(C(F)(F)F)cc1C(F)(F)F	-1.4	0.2	-1.6	-4.5
COCc1nnn(-c2nonc2N)c1C(=O)NNC(=O)C1CC1	-3.7	0.1	-0.4	2.9
CC(=O)C1=C(C)NC(SCC(=O)c2ccc(C)c(C)c2)=C(C#N)C1c1ccco1 (stereo unspecified)	22.9	1.9*	-0.4	8.9
CCOc1ccc(S(=O)(=O)N2c3ccc(F)cc3CCC2C)c2cccnc12 (stereo unspecified)	2.2	-0.1	0.4	49.6*
Cc1ccc(C(C)C)c(OCC(=O)N/N=C/c2ccc(O)cc2)c1	11.9	-0.2	1.0	47.6*
Cc1cnc(Nc2ccc(C(F)(F)F)cc2)nc1NCCc1ccc(O)cc1	8.7	0.3	-2.1	1.1
CCCCN(C)c1nnc(NC(=O)Nc2cc(OC)c(OC)c(OC)c2)s1	11.2	-0.1	0.1	56.4*
CC(C)c1ncn(-c2ccc(Nc3nccc(-c4cccc(N5CCOCC5)c4)n3)cc2)n1	14.2	0.1	0.2	-2.3
C/C=C\C(=O)Nc1cc(-c2cn3cccnc3n2)ccc1OC	-16.4	0.1	4.0	3.0
O=C(Nc1ccccn1)c1cc2ccccc2o1	10.8	-0.2	-9.6	70.5*
CCOC(=O)c1[nH]c(C)c(C(=O)Nc2ccc(F)cc2)c1C	9.4	-0.1	-0.5	-2.7
Cc1ccc(C)c(NC(=O)CCC(=O)N/N=C/c2ccc(N(C)C)cc2)c1	-4.8	-0.1	2.3	4.2
CCC(=O)Nc1ccc(S(=O)(=O)Nc2nnc(CC)s2)cc1	8.3	0.2	0.3	7.8
CN(C)c1ccc(/C=N/NC(=O)c2n[nH]c3c2CCC3)cc1	10.3	0.0	0.8	35.0*
CCCCNC(=O)c1cc(-c2cccc(OC)c2)on1	-6.2	0.2	-1.7	-45.2
SMILES	MITF inh	FBW7 act	GPR151 ag	TEAD-YAP inh
CCOC(=O)c1cc(C(C)C)sc1NC(=O)/C=C/C(=O)O	12.9	0.1	0.0	45.2*
C=CCN=c1scc(-c2ccc(Cl)cc2)n1CC=C	25.3	0.0	0.7	7.3
O=S(=O)(Cc1ccccc1)N1CCN(c2ccc(F)cc2)CC1	-9.6	0.9	0.0	4.8
O=C(Nc1cccnc1)C(=O)Nc1ccc2c(c1)OCCO2	21.9	0.0	-6.1	58.9*
O=C(O)c1cc(S(=O)(=O)Nc2ccc3c(c2)OCCO3)c(Cl)cc1Cl	4.6	0.0	1.3	35.7*
Cc1c(-n2c(SC/C=C\Cl)nc3ccccc3c2=O)c(=O)n(-c2ccccc2)n1C	-3.9	-0.1	-1.3	-3.1
CCOC(=O)C1=C(C)NC2=C(C(=O)c3ccccc32)C1c1cc(OC)c(OC)c(OC)c1 (stereo unspecified)	6.5	-0.4	0.1	52.7*
O=C(NC1CC1)C1CCN(c2ccc(-c3ccccc3)nn2)CC1	-1.3	0.1	-4.6	10.1
Cc1cc(C)c(C#N)c(SCC(=O)Nc2nccs2)n1	-2.6	0.3	-1.2	-53.7
COc1ccc(C(NC(=O)c2cccnc2)c2cc(Cl)c3cccnc3c2O)cc1 (stereo unspecified)	6.3	-0.5	0.7	39.5*
O=C1OCC2=C1C(c1ccc(F)cc1)c1cc3c(cc1N2)OCCO3 (stereo unspecified)	-2.4	-0.1	-0.1	52.6*
c1ccc2c(c1)nc1n(CCN3CCCCC3)cnn21	19.0	2.1*	-1.1	-5.7
Cc1ccc(-n2nc3c(c2NC(=O)c2ccc([N+](=O)[O-])cc2)CS(=O)(=O)C3)c(C)c1	11.1	0.6	-0.1	3.6
O=C(Oc1c(I)cc(Cl)c2cccnc12)N1CCCCC1	1.2	0.0	-0.9	7.8
O=C(CN1CCOCC1)N/N=C/c1c(O)ccc2ccccc12	18.0	-2.0	0.1	36.4*
CCOC(=O)c1cc(CC)sc1NC(=O)C1C2CCC(C2)C1C(=O)O (stereo unspecified)	6.8	0.0	-0.6	4.9
CCc1cccc(NS(=O)(=O)c2ccc3c4c2CC(=O)N4CC(C)S3)c1 (stereo unspecified)	-2.7	-0.1	0.3	36.3*
COc1ccc(CCC(C)NCCCn2ccnc2)cc1 (stereo unspecified)	42.7	0.2	-0.7	4.0
S=C(NCCN1CCOCC1)Nc1cccc2cnccc12	-10.9	-0.3	-0.5	-8.4
CCC(CC)NC(=O)CN1C(=O)C2CC=CCC2C1=O (stereo unspecified)	17.0	0.4	0.2	14.0
CC(=O)c1ccc(NC(=O)c2ccccc2)cc1	-8.2	-0.1	-2.9	-57.3
NC1=NC(=O)/C(=C\c2cc(Br)cc(Br)c2OCc2ccc(Cl)cc2Cl)S1	7.3	0.1	-0.4	0.1
O=C(Nc1cc2ccccc2oc1=O)c1ccccc1	13.9	0.2	-8.0	53.6*
Cc1cc(C(=O)COC(=O)c2cccc(N(C)C)c2)c(C)n1CC1CCCO1 (stereo unspecified)	19.8	-0.2	0.1	38.4*
COc1ccc(-c2nc(NC3CCN(Cc4ccccc4)CC3)c3ncn(C(C)C)c3n2)cc1	10.4	0.2	-2.8	-2.6
SMILES	MITF inh	FBW7 act	GPR151 ag	TEAD-YAP inh
CC(C)CN(CCCNC(=O)C1CC(=O)N(C2CCCC2)C1)CC(C)C (stereo unspecified)	10.1	0.0	0.3	0.0
CC(=O)c1ccc(-c2ccc(N)c(C(=O)c3ccccc3)c2)cc1	-4.7	-0.3	-0.5	58.3*
CN(Cc1ccc(Br)cc1)S(=O)(=O)c1cccc(C#N)c1	3.7	0.0	-0.5	4.0
COc1cccc(CNC(=O)c2cc3oc4ccccc4c3n2C)c1	4.8	0.0	-0.2	17.8
Oc1cccc(-c2cnn3c(NCCc4cccnc4)ccnc23)c1	6.6	-0.3	-0.4	89.5*
O=C(O)C1CCCCC1C(=O)Nc1ccc2c(c1)OCCO2 (stereo unspecified)	18.9	0.4	-1.3	61.7*
CC(C)(C)C(=O)N1CCC[C@@H](Cn2nc(-c3cccs3)ccc2=O)C1	11.5	0.2	0.1	66.1*
